# From PubChem BioAssay (EPA / NIEHS)
# Active and inactive are the calls of the source. The calls were made as follows: active = hit-call score of the fitted dose curve at least 0.9, where 1 is the maximum; inactive = score below 0.9.
# Experiment: ATG_M_32_CIS: Attagene CIS-FACTORIAL HepG2 Assay for M32 Transcription Factor (Internal Marker) (AID 2282949);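 also: background control marker of the multiplexed CIS panel rather than a real target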
# Settings: HepG2 Attagene cis-factorial M32 reporter, mRNA; actives raise or lower the signal
# Method: ATG_CIS is a cell-based, multiplexed-readout assay that uses HepG2, a human liver cell line, with measurements taken at 24 hours after chemical dosing in a 24-well plate.ATG_M_32_CIS is one of 52 assay component(s) measured or calculated from the ATG_CIS assay. It is designed to make measurements of mRNA induction, a form of inducible reporter, as detected with fluorescence intensity signals by Reverse transcription polymerase chain reaction (RT-PCR) and Capillary electrophoresis technology.Data from the assay component ATG_M_32_CIS was analyzed into 1 assay endpoint. This assay endpoint, ATG_M_32_CIS, was analyzed with bidirectional fitting relative to DMSO as the negative control and baseline of activity. Using a type of inducible reporter, measures of mRNA for gain or loss-of-signal activity can be used to understand the background control at the transcription factor-level as they relate to the gene . Furthermore, this assay endpoint can be referred to as a secondary readout, because this assay has produced multiple assay endpoints where this one serves a background control function. To generalize the intended target to other relatable targets, this assay endpoint is annotated to the background measurement intended target family, where the subfamily is internal marker.
# Human liver HepG2 cells are transiently transfected with multiple reporter transcription units (MRTUs) in 6-well plates using FuGene 6 reagent (Roche; 3 ml FuGene/1 mg DNA). The MRTU constructs are regulated by a cis-regulating element (promoter). […] A major difference between the CIS and TRANS system is that in CIS activities of endogenous TFs are measured, whereas the TRANS assay evaluates changes in activities of exogenous, chimeric NR-Gal4 proteins. […] At the end of 24 hour incubation, total RNA was isolated using TriZol reagent (Invitrogen). The isolated RNA is then reverse-transcribed using oligo(dT) primer and Mo-MLV reverse transcriptase (Invitrogen) with DNAse I (Ambion) treatment for 30 min. The one-tenth of the produced cDNA was amplified by PCR using Taq DNA polymerase (Invitrogen) and two reporter sequence-specific primers. The PCR products were fluorescently labeled by primer extension with 6-arboxyfluorescein (6-FAM) 5'-labeled reporter sequence-specific primer (2 min at 95 C, 20 s at 68 C and 10 min at 72 C) and these products were digested with 5U of HpaI (New England Biolabs) for 2h at 37 C. The fragments were purified using Qiaquick PCR columns (Qiagen), analyzed on an ABI 3130xL genetic analyzer (Applied Biosystems) with peak positions identified by using a set of X-rhodamine (ROX)-labeled MapMarker1000 molecular weight standards (BioVentures). The raw capillary electrophoresis data was processed using Attagraph software (Attagene).
SMILES,outcome,AC50
O=C(NC(=O)c1c(F)cccc1F)Nc1cc(Cl)c(OC(F)(F)C(F)C(F)(F)F)cc1Cl (stereo not given),inactive,–
O=c1[nH]c(=O)n(Cl)c(=O)n1Cl,inactive,–
CCCCC(CC)COC(=O)Cl (stereo not given),inactive,–
CCNc1nc(NCC)nc(SC)n1,inactive,–
[F][Sn]([c]1ccccc1)([c]1ccccc1)[c]1ccccc1,inactive,–
O=CCCl,inactive,–
Clc1cccc(Cl)c1,inactive,–
CC(C=O)Cc1ccc2c(c1)OCO2 (stereo not given),inactive,–
CNC(=O)O/N=C/C(C)(C)S(C)(=O)=O,inactive,–
CCOC(=O)CCN(SN(C)C(=O)Oc1cccc2c1OC(C)(C)C2)C(C)C,inactive,–
NC(=O)c1ccc(N)nc1,inactive,–
O=NN1CCOCC1,inactive,–
CN(C)C(=S)S,inactive,–
Oc1c(Cl)cc(Cl)cc1Cl,inactive,–
CC(=Cc1ccccc1)[N+](=O)[O-],inactive,–
Cl[C@H]1OCCO[C@@H]1Cl,inactive,–
CNC(=O)N(C)c1nc2ccccc2s1,inactive,–
Brc1ccc(Br)cc1,inactive,–
BrCC(Br)c1ccccc1 (stereo not given),inactive,–
ClCCCCl,inactive,–

SMILES,outcome,AC50
Cc1cc(-c2cc(C)c(N)c(C)c2)cc(C)c1N,inactive,–
ClCc1ccccc1CCl,inactive,–
O=C(O)CC(O)(CC(=O)O)C(=O)O,inactive,–
O=C(CCl)Nc1ccccc1,–,134 µM (active)
COP(=S)(OC)Oc1cc(Cl)c(I)cc1Cl,inactive,–
CC(c1ccc(O)cc1)c1ccc(O)cc1,inactive,–
CN(C)[C@@H]1C(=O)C(C(N)=O)=C(O)[C@@]2(O)C(=O)C3=C(O)c4c(O)ccc(Cl)c4[C@@](C)(O)[C@H]3C[C@@H]12,inactive,–
Oc1cc(Cl)c(Cl)cc1Cl,inactive,–
O=C(CCl)NCO,inactive,–
COCC(=O)N(c1c(C)cccc1C)[C@H](C)C(=O)OC,inactive,–
Oc1cccc(-c2ccccc2)c1,inactive,–
CCCCCCCCCCCCCl,inactive,–
C=C(C)C(=O)OCCCCOC(=O)C(=C)C,inactive,–
OC(Cc1ccccc1Cl)(Cn1[nH]cnc1=S)C1(Cl)CC1 (stereo not given),inactive,–
C=CCCl,inactive,–
Nc1ccc(Br)cc1,inactive,–
Nc1c(Oc2ccccc2)cc(O)c2c1C(=O)c1ccccc1C2=O,inactive,–
O=C(O)C1(c2ccc3c(c2)OC[C@H](Cc2ccc(-c4ccccc4)cc2)[C@H]3O)CCCC1,inactive,–
CC(C)(COCC1CO1)COCC1CO1 (stereo not given),inactive,–
Cc1cc(C(C)(C)c2ccc(O)c(C)c2)ccc1O,inactive,–
